From PubChem
Shown are actives, neighbours in structure and some others; about 11% of the full set was active somewhere.
PNC inhibitor = inhibitors of perinucleolar compartment assembly | activity change (PNC), negative = inhibition, % at 10 µM | AID 2417 | hit rate 3.1% among 140,000 | PC3M PTB-GFP, PNC prevalence imaging, 16 h; hits give low values;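 active = readout at or below -70, meaning at least 70% loss of cells showing the perinucleolar compartment, a nuclear body marking cancer cells; inconclusive = readout between -30 and a set limit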;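 note: plate controls were DMSO wells for no effect and camptothecin positive control wells for full effect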
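Compounds are pinned in duplicate onto adhered PC3M cells stably expressing GFP-tagged PTB and incubated 16 h at 37 C. Cells are then fixed, nuclei stained with Hoechst, and PNC-positive cells counted.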
ALDH1A1 block = ALDH1A1 (human) enzyme inhibition; P00352; Potency, µM (highest dose often 75.3 µM), without a hit: top-dose activity, negative = inhibition, usual class: inhibitors; hit rate 7.3% among 220,000; Purified ALDH1A1, NADH fluorescence, propionaldehyde substrate; AID 1030;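 note: potency is the fitted concentration of half-maximal effect; plate controls were no enzyme wells and a reference inhibitor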
Target sequence (P00352 whole entry, looked up): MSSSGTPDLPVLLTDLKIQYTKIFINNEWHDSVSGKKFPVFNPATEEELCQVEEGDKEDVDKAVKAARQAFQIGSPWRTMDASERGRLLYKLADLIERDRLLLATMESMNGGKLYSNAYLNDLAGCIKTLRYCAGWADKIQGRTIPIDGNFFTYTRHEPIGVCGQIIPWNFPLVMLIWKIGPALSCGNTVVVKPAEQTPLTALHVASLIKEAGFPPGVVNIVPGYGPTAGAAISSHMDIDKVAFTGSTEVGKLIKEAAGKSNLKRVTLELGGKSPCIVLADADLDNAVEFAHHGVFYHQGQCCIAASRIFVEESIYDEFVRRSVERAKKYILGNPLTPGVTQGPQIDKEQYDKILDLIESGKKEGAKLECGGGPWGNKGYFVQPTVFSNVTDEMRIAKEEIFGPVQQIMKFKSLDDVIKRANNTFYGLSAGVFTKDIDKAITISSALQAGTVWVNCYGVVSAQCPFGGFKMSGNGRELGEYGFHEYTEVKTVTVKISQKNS
HPGD inh = blocks human HPGD enzyme activity. hit rate 4.3% among 150,000. Potency, µM, inactives show top-dose activity change, negative = inhibition, actives largely listed as inhibitors. P15428. purified HPGD, NADH fluorescence kinetic, PGE2 substrate; note: potency is the fitted concentration of half-maximal effect
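NADH formation kinetics: reaction with 30 uM PGE2 and 1 mM NAD+ (final), 20 nM enzyme, Tris-HCl pH 8 with Tween 20, after 15 min compound preincubation at room temperature. Fluorescence change, last versus first of five reads.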
JMJD2E inh = JMJD2E (human) inhibition. hit rate 1.6% among 230,000. AID 2147. Potency, µM (titrated, usually from 57.1 µM), inactives show top-dose activity change, negative = inhibition, hits mostly inhibitors. JMJD2E catalytic domain, FDH-coupled NADH fluorescence (FDH is formaldehyde dehydrogenase);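 note: potency is the fitted concentration of half-maximal effect; 0% = wells with enzyme and -100% = buffer wells without enzyme; nearly all actives have a fitted effect of over 50% in size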
* marks the source's active call; other numbers are inactive results; ? = inconclusive; / = no result shown; [ ] = dose if it differs, or a comment. Unless noted, calls come from the whole dose curve; as a rule, active = well fitted inhibition curve with a large enough effect (not every such curve was filed as active); inconclusive = small, poorly fitted or top-dose-only effect, or another doubt; inactive = no such curve, though single readings can be large or run the other way. Unless noted, % is set by controls: 0 for no effect and ±100 for the full control effect.

SMILES	PNC inhibitor	ALDH1A1 block	HPGD inh	JMJD2E inh
CCOC(=O)c1sc(NC(=O)CSc2n[nH]c(CC(C)C)n2)nc1C	13.2	5.1%	?	-5.3%
O=C(O)c1ccc2oc(SCC(=O)N3CCCCC3)nc2c1	0.2	12.9%	8.91µM*	5.8%
COCCNC(=S)Nc1cccc2cnccc12	/	-14.4%	/	-11.9%
CC(=O)C1=C(c2ccccc2)OC(N)=C(C#N)C1c1ccc(O)cc1 (centres undefined)	?	20µM*	-12.2%	-0.6%
COc1ccc(NS(=O)(=O)c2cc(C)ccc2OC)cc1OC	20.1	10.3%	-3.4%	4.6%
Cc1csc2cc(-c3cccc([N+](=O)[O-])c3)c(-c3cccc([N+](=O)[O-])c3)c[n+]12	5.1	1.6%	-7.1%	-13.9%
CN(C)CCCNC(=O)/C(=C\C=C\c1ccccc1)NC(=O)c1ccc([N+](=O)[O-])cc1	/	/	/	7.1%
C=C1C2CC[C@@]3(C)C(c4ccoc4)OC(=O)C[C@@]13OC1CC(=O)C(C)(C)C(CC(=O)OC)[C@]12C (some centres undefined)	/	0.3%	-1.9%	2.5%
O=C(NCc1ccco1)c1ccc2c(c1)C(=O)N(Cc1ccccc1)C2=O	?	12.6µM*	-25.8%	1.0%
CC(=O)N1CCN(c2ccc([N+](=O)[O-])c(NCC3CCCO3)c2)CC1 (centres undefined)	78.7	5.1%	-12.1%	-0.7%
COc1cccc(NC(=S)N(CCCN2CCN(C)CC2)Cc2ccco2)c1	/	1.6%	/	-4.7%
CN(NC(=O)/C=C/C(=O)O)c1ncc(C(F)(F)F)cc1Cl	/	2.82µM*	/	-3.7%
COC(=O)/C=C/S(=O)(=O)c1ccc(NC(C)=O)cc1	-7.2	0.316µM*	-4.7%	4.5%
CCC/C=C(\CCC)C(NS(=O)(=O)c1ccc(Cl)cc1)c1ccc(C(=O)OC)cc1 (centres undefined)	/	?	-16.4%	-14.4%
Cc1cc(C)n(CC(O)CN2C(=O)NC(C)(C)C2=O)n1 (centres undefined)	-106.5*	-6.7%	-14.6%	4.3%
O=C(Cc1ccccc1)Nc1ccc(Br)c(Cl)c1	-82.1*	15.8µM*	-21.1%	-6.4%
CSc1ccccc1NC(=O)CSCc1ccc(C)cc1	25.5	-16.3%	15.8µM*	5.5%
O=C(CN1CCCCCC1)N1c2ccccc2C=Cc2ccccc21	-105.9*	-5.9%	-7.2%	-2.4%
CNC(=O)/C(=C\c1ccc2c(c1)OCO2)NC(=O)c1ccc(Br)cc1	-22.4	8.3%	-2.2%	8.4%
O=C(NCc1ccco1)C(=O)NCC1OCCCN1S(=O)(=O)c1ccccc1 (centres undefined)	-3.6	14.1µM*	-15.7%	-4.2%
COCc1cc(C)nc(SCC(=O)c2ccc(O)c(O)c2)c1C#N	33.5	-12.8%	15.8µM*	28.2µM*
C=C/C1=C/Cc2ccccc2C(C[N+](=O)[O-])C(C(=O)OC)(C(=O)OC)C1 (centres undefined)	/	-8.3%[13.5 µM]	/	/
O=C(OCC#CCSc1nc2ccccc2o1)c1ccco1	-83.3*	1.0%	-5.7%	-7.2%
COc1ccc(OC)c(NC(=O)COC(=O)CCCN2C(=O)c3ccccc3C2=O)c1	-7.0	-3.9%	-15.4%	-2.5%
O=C(CCC(=O)CCN1CCCCC1)CCN1CCCCC1	?	0.631µM*	-4.0%	-0.3%
SMILES	PNC inhibitor	ALDH1A1 block	HPGD inh	JMJD2E inh
CCOC(=O)c1c(C)[nH]c(C(=O)/C(C#N)=C/c2ccc(OCC)cc2)c1C	?	3.16µM*	-16.3%	-0.5%
COc1cc(C(=O)Nc2ccc(S(=O)(=O)N3CCOCC3)cc2)c([N+](=O)[O-])cc1OC	/	8.3%	/	-2.0%
Cc1c2c(n3c(nc4ccccc43)c1C#N)N(c1ccccc1)CC2	-94.6*	?	-23.0%	-3.3%
Cc1ccc(S(=O)(=O)Nc2ccccc2/C=N/c2nc3ccccc3n2C(C)C)cc1	-92.0*	21.3%	-18.5%	4.8%
O=C(CSc1nnc(-c2cccs2)n1CC1CCCO1)c1cc2ccccc2o1 (centres undefined)	-28.5	28.2µM*	?	-3.5%
Cc1ccccc1COC[C@H](CC(C)C)N1CCN(C(=O)c2cccc(C(F)(F)F)c2)CCC1=O	0.7	-2.8%	-4.3%	2.5%
N/C(=N\OC(=O)c1ccc(Br)o1)c1ccccn1	/	-1.9%	/	6.4%
O=C1CC(N2CCN(c3ccccc3Cl)CC2)C(=O)N1c1cccc(F)c1 (centres undefined)	2.9	11.2µM*	-11.2%	6.8%
Cc1cccc2nc(CSc3nc4ccc([N+](=O)[O-])cc4[nH]3)c(Br)n12	-19.2	25.1µM*	?	-4.8%
O=c1cc(-c2ccc(O)cc2O)oc2ccccc12	/	9.3%	?	?
CS/C(N)=N/N=C/c1ccc([N+](=O)[O-])cc1	69.9	?	-21.1%	?
CCN(CC)c1ccc(N=Cc2cc(Br)ccc2O)cc1	/	7.94µM*	/	?
Cc1ccc(C(=O)Nc2onc(C)c2C#N)cc1	15.6	25.1µM*	-4.0%	-5.7%
CCOC(=O)Cn1c(=O)oc2cc(S(=O)(=O)N(C)c3cccc(C)c3)ccc21	/	/	/	5.5%
